Among all 360,000 compounds or so, about 17,000 (4.7%) were called active. Not shown: some 5% with an inconclusive outcome. No stated cut-off is given here; in the data, active means activity change below about -50%; inconclusive means mostly about -30% to -49%; inactive means weaker than that. Many of the other results were omitted from the sample, so actives are more common in it than they were.

Activity change data for 59 compounds are collected here from PubChem BioAssay AID743279 (National Center for Advancing Translational Sciences (NCATS), 2014).
On the % scale 0 is the no-effect control and ±100 the full control effect.

A short description of this assay: qHTS for Inhibitors of Inflammasome Signaling: IL-1-beta AlphaLISA Primary Screen. The following applies: THP-1 LPS/ATP IL-1B secretion, 16 h; at 57.5 µM, stronger effect = lower value. An outline of the steps:
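Secreted IL-1B measured by AlphaLISA bead assay after 16 h compound exposure of THP-1 cells; compounds (final up to 57.5 uM) added 1 h before LPS (250 ng/mL) and ATP (1.25 mM) stimulation; lower signal means less secretion.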
As for `CC1(C(=O)NS(=O)(=O)Cc2cccc(Cl)c2)CCN1C(=O)Cc1ccc(Cl)cc1Cl` (centres undefined), the activity change is -21.1% (inactive).
As to `CCCCCCC(=O)Nc1nc(C)c(-c2csc(Nc3cccc(OC)c3)n2)s1`, the activity change was -17.4% (inactive).
Consider `Nc1nc(NC(=O)/C=C/c2ccc(F)cc2)nn1-c1ccccc1`, for which the activity change was -2.85% (inactive).
For `CN1CCN(CCC(=O)N/N=C/C=C2\N(C)c3ccccc3C2(C)C)CC1`, the activity change is 10.2% (inactive).
Next, `O=C(OCc1ccc(-c2ccccc2)cc1)c1cccc(O)c1`: -71.1% (active); `COCCNC(=S)N1CCN(C)CC1`: 26.6% (inactive).
Regarding `O=C(NCc1ccccc1)C1c2ccccc2OCC(=O)N1C1CC1` (centres undefined), the activity change was -1.49% (inactive).
Take `CN(Cc1ccccc1)C(=O)COc1ccccc1`: the activity change was -10.6% (inactive).
With `CSc1nnc(NC(=O)c2nc(S(=O)(=O)Cc3ccc(C)cc3)ncc2Cl)s1`, the activity change is -105% (active).
As to `O=C1CC(c2ccccc2)C(=O)N2C(=O)CC(c3ccccc3)C(=O)N12` (centres undefined), the activity change is -11.1% (inactive).
As to `COc1cccc(C(NC(C)=O)c2nc(-c3cnc4ccccc4c3)cs2)c1` (centres undefined), the activity change was -1.76% (inactive).
On to `COC(=O)c1ccc2nc(-c3cccc(Br)c3)c(Cc3ccccc3C(F)(F)F)n2c1`, for which the activity change is 0% (inactive).
Turning to `CS(=O)(=O)N1CCCCC1c1cc(C(=O)NCc2ccccc2)no1` (centres undefined), the activity change was -18.8% (inactive).
Regarding `O=C(CCC(=O)OCc1ccc(Cl)cc1)Nc1ccccc1`, the activity change was 15% (inactive).
The result for `O=C(Nc1cccc(Cc2ccccc2)c1)Nc1ccc2nc([C@@H]3O[C@H](CO)[C@@H](O)[C@H](O)[C@H]3O)[nH]c2c1` reads 33.4% (inactive); that for `C=CCSc1nsc(NC(=O)Nc2cccc(C(C)=O)c2)n1`, -100% (active); that for `CCOC1=C2[C@@H](CN(S(=O)(=O)c3ccc(C)cc3)[C@H]2c2ccccc2F)[C@H]2C(=O)N(Cc3ccccc3)C(=O)[C@H]2C1`, 0.677% (inactive).
For the compound `O=C(C[C@H]1CC[C@@H](NC(=O)c2ccncc2)[C@@H](CO)O1)NCC1CC1`, the activity change was 0.19% (inactive).
As for `CCc1nc(C)ccc1OCC(=O)N(CC)CC`, the activity change was 6.9% (inactive).
In the case of `CC(=O)N1C[C@@H](CO)[C@@H](N(C)C(=O)c2ccco2)C[C@H]1c1ccccc1`, the activity change is 11.5% (inactive).
For `CCOC(=O)NC(=O)/C(C#N)=C\c1ccccc1`, the activity change is 3.54% (inactive).
`CC(CO)N1CCS(=O)(=O)CC1` (centres undefined): the activity change was 19.8% (inactive).
Next, `COc1ccc(C2CC(c3cccs3)=NN2C(=O)CSc2nnc(N)s2)cc1OC` (centres undefined): -61.5% (active); `c1ccc2c(NCC3CCCO3)nc(-c3ccncc3)nc2c1` (centres undefined): -27.3% (inactive).
With `Cc1ccc2c(c1)C1CN(C)CCC1N2S(=O)(=O)c1cccc(F)c1` (centres undefined), the activity change was -15.5% (inactive).
In the case of `Cc1cccc(-n2ncc(C#N)c2-n2cccc2)c1`, the activity change is 28.7% (inactive).
Consider `Cc1ccc(C2=NN(C(=O)CSc3nc(N)cc(N)n3)C(c3ccco3)C2)cc1` (centres undefined), for which the activity change is -23.3% (inactive).
As for `CCOc1ccc2[nH]c(=O)c(CN(Cc3nnnn3CCc3ccccc3)CC3CCCO3)cc2c1` (centres undefined), the activity change is -29.1% (inactive).
For the compound `O=C(Nc1cc(-c2nc3ncccc3o2)ccc1Cl)c1ccco1`, the activity change is 4.47% (inactive).
As for `CC(C)(C)CC(C)(C)NCC(O)COCCOc1ccc(Br)cc1` (centres undefined), the activity change is -99.4% (active).
Take `C/C=C/C(=O)OCc1csc(CC(=O)Nc2ccccc2C)n1`: the activity change is 13.6% (inactive).
`Cc1ccc(S(=O)(=O)Nc2ccc3c(c2)C(=O)N([C@H](C)CO)C[C@@H](C)[C@@H](CN(C)C(=O)Nc2cccc4ccccc24)O3)cc1`: the activity change is -20.3% (inactive).
For the compound `O=C(NCC1CCCCC1)NCC1CCCCC1`, the activity change was 5.16% (inactive).
As for `CC(C)(C)NC(=O)C(CCc1ccccc1)n1c(=O)c(-c2ccccc2)nc2ccccc21` (centres undefined), the activity change was 0% (inactive).
Regarding `O=C(O)c1ccc2c(=O)n3c(nc2c1)/C(=C/c1ccc(Cl)c([N+](=O)[O-])c1)CC3`, the activity change was -64.3% (active).
The result for `CCn1c2ccccc2c2cc(NC(=O)CNC)ccc21` reads -85.6% (active); that for `Clc1cc(NC2CCCCC2)ncn1`, 35.9% (inactive); that for `Cc1cccc(NC(=O)c2nc(S(=O)(=O)Cc3ccccc3)ncc2Cl)c1`, -103% (active).
Next, `CC(C=Cc1ccccc1)=NNS(=O)(=O)c1ccc([N+](=O)[O-])cc1`: -3.19% (inactive).
`O=C(CN1CCN(C(=O)c2ccco2)CC1)Nc1ccc2c(c1)OCO2`: the activity change was 21.4% (inactive).
For the compound `O=C(O)CSc1c2c(nc3cc(C(=O)Nc4cccc(C(F)(F)F)c4)ccc13)CCCC2`, the activity change is -26.7% (inactive).
Regarding `Cc1ccc(-c2ccc(/C=N/NC(=O)CN3CCOCC3)o2)cc1[N+](=O)[O-]`, the activity change was -11% (inactive).
Take `COc1cc2ccc(C(C)=O)c(O)c2cc1OC`: the activity change is -10.2% (inactive).
For `CCOc1cc(C(=O)O)ccc1OCCOc1ccccc1`, the activity change was 4.78% (inactive).
With `COc1ccc(C(=O)OCC(=O)Nc2cc(C)on2)cc1F`, the activity change was 10.7% (inactive).
On to `O=C(Nc1cccnc1)c1cc([N+](=O)[O-])ccc1Cl`, for which the activity change was 0% (inactive).
Regarding `COc1ccc(C(C)(C)C)cc1NC(=O)CN(C)C1=NS(=O)(=O)c2ccccc21`, the activity change was 10.7% (inactive).
Turning to `CC(=O)OCc1cc(=O)n(C)c(=O)n1C`, the activity change was 18.2% (inactive).
For the compound `c1ccc2c(NC3C4CC5CC(C4)CC3C5)nc(N3CCOCC3)nc2c1` (centres undefined), the activity change was -79.7% (active).
Consider `Clc1ccc(CN2CCN(/N=C/c3cccnc3)CC2)cc1`, for which the activity change was 11.9% (inactive).
In the case of `CN1CCN(S(=O)(=O)c2cccc(C(=O)Nc3cccc(S(N)(=O)=O)c3)c2)CC1`, the activity change was 6.7% (inactive).
Consider `COc1ccc(C2c3[nH]c4ccccc4c3CCN2CCCn2cccn2)cc1C` (centres undefined), for which the activity change was -18.9% (inactive).
On to `C[C@H]1CN(c2ccc(Br)cc2)C(=O)[C@@H]1CC(=O)Nc1ccc(Br)cc1`, for which the activity change is 3.7% (inactive).
Turning to `CCC(Oc1ccccc1)C(=O)OCC(=O)Nc1c(C)nn(-c2ccccc2)c1C` (centres undefined), the activity change is 8.98% (inactive).
Turning to `O=C(CN1CCCCCC1)N1c2ccccc2Sc2ccc(C(F)(F)F)cc21`, the activity change is -60% (active).
Turning to `Cc1ccc(N2C(=O)SC(N(CC(=O)O)c3ccc(C)cc3)C2=O)cc1` (centres undefined), the activity change is 18.1% (inactive).
For the compound `NC(=O)C1(Nc2ccccc2Cl)CCCC1`, the activity change was -1.93% (inactive).
Next, `O=C(Nc1cccc(Br)c1)c1ccc2snnc2c1`: -14.1% (inactive); `O=C(CN1C(=O)NC2(CCCCC2)C1=O)NCCC1=CCCCC1`: 21.6% (inactive).
